From the antibiotic and cytotoxicity screens of Wong et al. (2023)
About 3,300 (8.5%) of roughly 39,000 compounds were called active. This excerpt belongs to a sample that is enriched for actives.

What follows are molecules tested on HepG2 (assay: cytotoxicity call (relative viability < 0.9)). Details: 10 µM.
In the case of C[C@H]1CN([C@@H](C)CO)S(=O)(=O)c2ccc(C#Cc3ccccc3)cc2O[C@@H]1CN(C)C(=O)CN(C)C, the cytotoxicity call is reported as “inactive”.
With C[C@H]1CN([C@@H](C)CO)C(=O)c2cc(NC(=O)Nc3ccc(C(F)(F)F)cc3)ccc2O[C@@H]1CN(C)Cc1ccc(C(=O)Nc2ccccc2N)cc1 the cytotoxicity call was “inactive”.
In the case of COCC#Cc1cnc2c(c1)C(=O)N([C@H](C)CO)C[C@H](C)[C@@H](CN(C)S(=O)(=O)c1cccc(OC)c1)O2, the cytotoxicity call is reported as “inactive”.
COc1ccc(NC(=O)N(C)C[C@H]2OCCCC[C@@H](C)Oc3ccc(NS(=O)(=O)c4ccc(F)cc4)cc3C(=O)N([C@@H](C)CO)C[C@@H]2C)cc1 was tested, and the cytotoxicity call was “inactive”.
For C[C@H]1CN([C@@H](C)CO)C(=O)c2cc(NC(=O)CCCCCC(=O)Nc3ccccc3N)ccc2O[C@H]1CN(C)Cc1ccc(-c2ccccc2)cc1, the cytotoxicity call was “inactive”.
With C[C@@H]1CCCCO[C@H](CN(C)C)[C@@H](C)CN([C@H](C)CO)C(=O)c2cc(NC(=O)Nc3cccc4ccccc34)ccc2O1 the cytotoxicity call was “inactive”.
For C[C@H]1CN([C@@H](C)CO)C(=O)c2cc(NC(=O)C3CCCCC3)ccc2O[C@@H]1CN(C)Cc1ccc(Oc2ccccc2)cc1, the cytotoxicity call was “inactive”.
C=CCC[C@H](Cc1ccc(F)cc1)C(=O)OC[C@@H](NC(=O)[C@H](CC=C)CC(=O)N(CCO)Cc1ccccc1)C(C)(C)C was tested, and the cytotoxicity call was “inactive”.
In the case of C[C@@H]1CN([C@H](C)CO)C(=O)Cc2cc(NC(=O)Nc3ccccc3)ccc2O[C@@H]1CN(C)Cc1ccc(C(F)(F)F)cc1, the cytotoxicity call is reported as “active”.
In the case of C[C@H]1CN([C@@H](C)CO)C(=O)c2cc(NC(=O)Cc3cn(C)c4ccccc34)ccc2O[C@@H]1CN(C)Cc1ccc(-c2ccccc2)cc1, the cytotoxicity call is reported as “active”.
With C[C@@H]1CN([C@@H](C)CO)C(=O)c2cc(NC(=O)CCC(F)(F)F)ccc2O[C@@H](C)CCCCO[C@H]1CN(C)S(=O)(=O)c1ccc(Cl)cc1 the cytotoxicity call was “inactive”.
Cc1ccc(S(=O)(=O)Nc2ccc3c(c2)C(=O)N([C@H](C)CO)C[C@@H](C)[C@H](CN(C)C(=O)NC2CCCCC2)OCCCC[C@H](C)O3)cc1 was tested, and the cytotoxicity call was “inactive”.
For COc1ccc2c3c(n(c2c1)C)[C@H](CO)N(C[C@]13CCN(CC1)Cc1cccc(c1)F)C(=O)Nc1ccc(cc1)F, the cytotoxicity call was “active”.
For C[C@H]1CN([C@@H](C)CO)S(=O)(=O)c2ccc(-c3ccncc3)cc2O[C@@H]1CN(C)Cc1ccc(Oc2ccccc2)cc1, the cytotoxicity call was “inactive”.
With C[C@@H]1CCCCO[C@@H](CN(C)Cc2ccc(Cl)c(Cl)c2)[C@H](C)CN([C@@H](C)CO)C(=O)c2cc(NS(=O)(=O)c3ccccc3)ccc2O1 the cytotoxicity call was “active”.
With O=C(O)c1ccc[nH]1 the cytotoxicity call was “inactive”.
For Cc1ccc(S(=O)(=O)N(C)C[C@@H]2OCCCC[C@H](C)Oc3ccc(NS(=O)(=O)c4ccc(Cl)cc4)cc3C(=O)N([C@H](C)CO)C[C@H]2C)cc1, the cytotoxicity call was “active”.
For O=C(c1ccccc1)N1Cc2ccccc2[C@H]2OC(c3ccc(OCCCO)cc3)=N[C@@]2(Cc2ccccc2)C1=O, the cytotoxicity call was “inactive”.
With COC(=O)C1=C(C)NC(C)=C(C(=O)OCC(C)C)[C@@H]1c1ccccc1[N+](=O)[O-] the cytotoxicity call was “inactive”.
C[C@H]1CN([C@@H](C)CO)C(=O)c2cc(NS(=O)(=O)c3ccccc3)ccc2O[C@@H]1CN(C)Cc1ccncc1 was tested, and the cytotoxicity call was “inactive”.
In the case of COc1cc2c(cc1-c1coc3c4c(ccc3c1=O)OC(C)(C)CC4)OCO2, the cytotoxicity call is reported as “inactive”.
In the case of C[C@H](CO)N1C[C@H](C)[C@@H](CN(C)Cc2ccc(Oc3ccccc3)cc2)Oc2ccc(NC(=O)CCC(F)(F)F)cc2CC1=O, the cytotoxicity call is reported as “active”.
With CC(C)NC(=O)N[C@H]1CC[C@H](CCN)O[C@H]1CO the cytotoxicity call was “inactive”.
With C[C@@H]1CN([C@@H](C)CO)C(=O)c2cc(NC(=O)Nc3ccc4c(c3)OCO4)ccc2O[C@@H](C)CCCCO[C@@H]1CN(C)Cc1ccc2c(c1)OCO2 the cytotoxicity call was “inactive”.
C[C@H]1CN([C@@H](C)CO)C(=O)Cc2cc(NS(=O)(=O)c3ccccc3)ccc2O[C@@H]1CN(C)S(=O)(=O)c1cn(C)cn1 was tested, and the cytotoxicity call was “inactive”.
O=C(C[C@@H]1CC[C@@H]2[C@H](COC[C@@H](O)CN2C(=O)c2cccnc2)O1)NCc1ccc(-c2ccccc2)cc1 was tested, and the cytotoxicity call was “inactive”.
With O=C(NC1CCCCC1)[C@@H]1C(c2ccc(Cl)cc2)=C(S(=O)(=O)c2ccccc2)C(=O)N1Cc1ccc(-c2ccccc2)cc1 the cytotoxicity call was “inactive”.
For C[C@H](CO)N1C[C@H](C)[C@H](CN(C)S(=O)(=O)c2ccc(-c3ccccc3)cc2)OCc2cn(nn2)CCCC1=O, the cytotoxicity call was “inactive”.
With O=C(NCCCN1CCOCC1)C(=O)NC1CC1 the cytotoxicity call was “inactive”.
In the case of C[C@H]1CN([C@@H](C)CO)S(=O)(=O)c2ccc(-c3cncnc3)cc2O[C@H]1CN(C)C(=O)Cc1ccncc1, the cytotoxicity call is reported as “inactive”.
Cc1ccc(S(=O)(=O)Nc2ccc3c(c2)C(=O)N([C@@H](C)CO)C[C@H](C)[C@H](CN(C)C(=O)Nc2ccc(F)cc2)OCCCC[C@@H](C)O3)cc1 was tested, and the cytotoxicity call was “inactive”.
With C[C@H](CO)N1C[C@H](C)[C@H](CN(C)S(=O)(=O)c2ccc(Cl)cc2)OCCCC[C@H](C)Oc2ccc(NS(=O)(=O)c3ccccc3)cc2C1=O the cytotoxicity call was “active”.
C[C@@H]1CN([C@H](C)CO)S(=O)(=O)c2ccc(C3=CCCCC3)cc2O[C@H]1CN(C)S(=O)(=O)c1cn(C)cn1 was tested, and the cytotoxicity call was “inactive”.
With C[C@H]1O[C@@H](OC[C@H]2O[C@@H](O[C@H]3CC[C@]4(C)[C@H]5CCC6=C(CC[C@@]7(C(=O)O[C@@H]8O[C@H](CO)[C@@H](O)[C@H](O)[C@H]8O[C@@H]8O[C@H](CO)[C@@H](O)[C@H](O)[C@H]8O)CCC(C)(C)C[C@@H]67)[C@]5(C)CC[C@H]4C3(C)C)[C@H](O)[C@@H](O)[C@@H]2O)[C@H](O)[C@@H](O)[C@@H]1O the cytotoxicity call was “inactive”.
In the case of CC(C)NC(=O)Nc1ccc2c(c1)C(=O)N([C@@H](C)CO)C[C@H](C)[C@H](CN(C)C(=O)Nc1ccc3c(c1)OCO3)O2, the cytotoxicity call is reported as “inactive”.
With C[C@H](CO)N1C[C@H](C)[C@H](CN(C)Cc2ccc(Oc3ccccc3)cc2)Oc2ccc(NC(=O)C3CC3)cc2CC1=O the cytotoxicity call was “inactive”.
With COc1ccc(C(=O)Nc2cccc(CN3C(=O)[C@]4(O[C@H](CC(=O)N(CCO)Cc5ccccc5)[C@@H]([Si](C)(C)c5ccc(OC)cc5)[C@@H]4C)c4ccccc43)c2)cc1 the cytotoxicity call was “active”.
C[C@@H]1CCCCO[C@@H](CN(C)C(=O)Nc2ccc3c(c2)OCO3)[C@H](C)CN([C@H](C)CO)C(=O)c2cc(NC(=O)C3CCCCC3)ccc2O1 was tested, and the cytotoxicity call was “inactive”.
For C[C@@H]1CCCCO[C@@H](CN(C)C(=O)Nc2cccc3ccccc23)[C@H](C)CN([C@@H](C)CO)C(=O)c2cc(NC(=O)CCC(F)(F)F)ccc2O1, the cytotoxicity call was “inactive”.
With C[C@@H]1CN([C@@H](C)CO)C(=O)c2cccc(NS(=O)(=O)c3ccccc3)c2O[C@H]1CN(C)S(=O)(=O)c1cn(C)cn1 the cytotoxicity call was “inactive”.
Cc1ccc(S(=O)(=O)N2C[C@@H](O)COC[C@@H]3O[C@H](CC(=O)NCCCN(C)C)CC[C@H]32)cc1 was tested, and the cytotoxicity call was “inactive”.
For COc1ccc2c3c([nH]c2c1)[C@H](CO)N(C[C@]13CN(CC2CCCCC2)C1)S(=O)(=O)c1cn(cn1)C, the cytotoxicity call was “inactive”.
C[C@@H]1CN([C@H](C)CO)C(=O)CCCn2cc(nn2)CO[C@@H]1CN(C)C(=O)CCCN(C)C was tested, and the cytotoxicity call was “inactive”.
With COc1cc(S(=O)(=O)NCCN2CCN(S(=O)(=O)c3cc(OC)c(Cl)cc3OC)CC2)c(OC)cc1Cl the cytotoxicity call was “inactive”.
For NCCCC[C@@H](N)C(=O)N[C@@H](Cc1c[nH]c2ccccc12)C(=O)N[C@@H](CCCCN)C(=O)O, the cytotoxicity call was “inactive”.
For COc1ccccc1S(=O)(=O)N(C)C[C@@H]1Oc2c(NC(=O)Nc3cccc4ccccc34)cccc2C(=O)N([C@@H](C)CO)C[C@H]1C, the cytotoxicity call was “inactive”.
C[C@@H]1CN([C@@H](C)CO)C(=O)Cc2cc(NC(=O)Nc3cccc4ccccc34)ccc2O[C@H]1CN(C)C(=O)Nc1ccccc1 was tested, and the cytotoxicity call was “inactive”.
For O=C(Cc1ccccn1)NCC[C@H]1CC[C@H](NC(=O)CN2CCOCC2)[C@H](CO)O1, the cytotoxicity call was “inactive”.
For CO[C@H]1O[C@H](CO)[C@@H](OC(=O)Nc2ccccc2-c2ccccc2)[C@H](OC(=O)Nc2ccccc2)[C@@H]1OC(=O)Nc1ccccc1, the cytotoxicity call was “active”.
CN1C(=O)c2cc(NC(=O)c3cnccn3)ccc2OC[C@H]2O[C@@H](CC(=O)N[C@H]3CCN(Cc4ccccc4)C3)CC[C@H]21 was tested, and the cytotoxicity call was “inactive”.
With C[C@H]1CN([C@@H](C)CO)C(=O)c2cc(C#Cc3ccccc3)cnc2O[C@H]1CN(C)S(=O)(=O)c1ccccc1F the cytotoxicity call was “inactive”.
For Cc1cc(=O)n2nc(S(C)(=O)=O)nc2[nH]1, the cytotoxicity call was “inactive”.
With Cc1noc(C)c1S(=O)(=O)Nc1ccc2c(c1)C(=O)N([C@@H](C)CO)C[C@H](C)[C@H](CN(C)Cc1ccc(C(F)(F)F)cc1)OCCCC[C@@H](C)O2 the cytotoxicity call was “active”.
COc1ccc(NC(=O)N(C)C[C@H]2Oc3ccc(NC(=O)Nc4cccc5ccccc45)cc3CC(=O)N([C@H](C)CO)C[C@H]2C)cc1 was tested, and the cytotoxicity call was “inactive”.
With COc1ccc2c3c(n(c2c1)C)[C@H](CO)N(C[C@]13CCN(CC1)Cc1ccccc1F)C(=O)Nc1ccc(cc1)F the cytotoxicity call was “inactive”.
For C[C@H](CO)N1C[C@H](C)[C@H](CN(C)Cc2ccccc2)Oc2ccc(NC(=O)CCCN(C)C)cc2C1=O, the cytotoxicity call was “inactive”.
With C[C@H](CO)N1C[C@H](C)[C@@H](CN(C)C(=O)C2CCOCC2)Oc2ncc(C#Cc3cccc(F)c3)cc2C1=O the cytotoxicity call was “inactive”.
For C[C@@H]1CCCCO[C@H](CN(C)Cc2ccc(Cl)c(Cl)c2)[C@@H](C)CN([C@H](C)CO)C(=O)c2cc(NC(=O)Nc3ccc4c(c3)OCO4)ccc2O1, the cytotoxicity call was “active”.
C[C@@H]1CN([C@@H](C)CO)C(=O)c2c(c3ccccc3n2C)-c2ccccc2CO[C@H]1CN(C)Cc1cccc(F)c1 was tested, and the cytotoxicity call was “inactive”.
With C[C@@H]1CN([C@H](C)CO)C(=O)Cc2cc(NS(=O)(=O)c3cn(C)cn3)ccc2O[C@H]1CN(C)C the cytotoxicity call was “inactive”.
With Cc1ccc(S(=O)(=O)Nc2ccc3c(c2)C(=O)N([C@H](C)CO)C[C@@H](C)[C@@H](CN(C)Cc2ccc(Cl)c(Cl)c2)O3)cc1 the cytotoxicity call was “active”.
For C[C@H](CO)N1C[C@H](C)[C@@H](CN(C)S(C)(=O)=O)Oc2ccc(NC(=O)NC3CCCCC3)cc2C1=O, the cytotoxicity call was “inactive”.
